In PubChem BioAssay AID1159580 (chemical genetic matrix, 2015):
Screen size: about 5,500 compounds; about 2,000 (36%) were called active. About 18% were inconclusive and are not listed. Cut-off read from the data, not from the text of the source: active = normalized growth mostly below about 0.91 (no sharp cut-off); inconclusive = no clear call, values can overlap the other calls; inactive = mostly above about 0.92. The list shows a part of the results.

Assay: chemical genetic growth profiling, strain panel (AID 1159580);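 note: tested at 20 µM; growth read once vehicle control cultures reached saturation at 30 °C; 1 = growth at the plate median or of vehicle wells; lower values mean less growth of the strain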
Conditions: S. cerevisiae deletion strains, growth OD

Measured: normalized growth

CC(=O)[C@@]12O[C@](C)(c3ccccc3)O[C@@H]1CC1C3CCC4=CC(=O)CC[C@]4(C)C3CC[C@@]12C (some centres undefined)
inactive: locus YHR030C, strain SLT2, active compounds read low 1.06 | locus YHR079C, strain IRE1, active compounds read low 1.03 | locus YJL095W, strain BCK1, active compounds read low 0.901 | locus YJR066W, strain TOR1, active compounds read low 1.01 | locus YLR113W, strain HOG1, active compounds read low 0.897 | locus YNL183C, strain NPR1, active compounds read low 0.987 | locus YOR231W, strain MKK1, active compounds read low 1 | locus YPL256C, strain CLN2, active compounds read low 1.02

C#C[C@]1(O)CC[C@H]2[C@@H]3CCC4=Cc5oncc5CC4(C)[C@H]3CCC21C (some centres undefined)
inactive: locus YAL040C, strain CLN3, active compounds read low 0.943 | locus YCL061C, strain MRC1 (second series), active compounds read low 1 | locus YDR363W, strain ESC2, active compounds read low 1.02 | locus YER002W, strain NOP16, active compounds read low 0.949 | locus YGR078C, strain PAC10, active compounds read low 0.948 | locus YGR229C, strain SMI1, active compounds read low 1.02 | locus YJR075W, strain HOC1, active compounds read low 1 | locus YMR263W, strain SAP30, active compounds read low 1 | locus YMR307W, strain GAS1, active compounds read low 0.988 | locus YNL153C, strain GIM3, active compounds read low 0.917 | locus YNL175C, strain NOP13, active compounds read low 0.917 | locus YNL197C, strain WHI3, active compounds read low 0.921 | locus YNL224C, strain SQS1, active compounds read low 0.934 | locus YOR083W, strain WHI5 (second series), active compounds read low 0.99 | locus YPL055C, strain LGE1, active compounds read low 1.02 | locus YPL241C, strain CIN2, active compounds read low 1
